PubChem BioAssay (EPA / NIEHS)
Activity calls are given as the source filed them. How the source made its calls: active means hit-call score of the fitted dose curve at least 0.9, where 1 is the maximum; inactive means score below 0.9.

Read-out: not listed separately
Experiment: BSK_BE3C_SRB: Viability Assessment in the BioMAP Diversity Plus: BE3C Assay (AID 2283028);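 further: measured 24 h after chemical dosing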;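 on AC50: fitted both ways so AC50 may mark signal gain or loss versus DMSO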
Details: primary human bronchial epithelial cells
Method in brief: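 Cells (human bronchial epithelial, primary) are treated with chemicals, and after 24 h the parallel cultures are fixed in 10% TCA. These are then stained with 0.1% SRB and read at 560 nm. Gain or loss of signal is fitted relative to DMSO.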

SMILES	AC50	outcome
OC(c1ccc(Cl)cc1)(c1ccc(Cl)cc1)C(Cl)(Cl)Cl	12.9 µM (active)	
Cn1c(-c2ccccc2)cc(-c2ccccc2)[n+]1C		inactive
CC1(C)C(C(=O)OC(C#N)c2cccc(Oc3ccccc3)c2)C1(C)C (configuration not stated)	6.87 µM (active)	
CCC(C)n1c(=O)[nH]c(C)c(Br)c1=O (configuration not stated)		inactive
COCC(=O)N(c1c(C)cccc1C)C(C)C(=O)OC (configuration not stated)		inactive
CSC(=O)c1c(C(F)F)nc(C(F)(F)F)c(C(=O)SC)c1CC(C)C	16.8 µM (active)	
CCOc1nc(F)cc2nc(S(=O)(=O)Nc3c(Cl)cccc3Cl)nn12		inactive
COC(=O)NS(=O)(=O)c1ccc(N)cc1		inactive
Cc1ccc(N=CN(C)C=Nc2ccc(C)cc2C)c(C)c1	28.2 µM (active)	
CC(C)(C)C(=O)C(Oc1ccc(Cl)cc1)n1cncn1 (configuration not stated)		inactive
CN=C=S		inactive
CO/N=C(/C1=NOCCO1)c1ccccc1Oc1ncnc(Oc2ccccc2Cl)c1F		inactive
CC1(C)CCC(=Cc2ccc(Cl)cc2)C1(O)Cn1cncn1 (configuration not stated)		inactive
COc1cc(Cl)c(OC)cc1Cl		inactive
CCCCC(C#N)(Cn1cncn1)c1ccc(Cl)cc1 (configuration not stated)		inactive
CCCCC(O)(Cn1cncn1)c1ccc(Cl)cc1Cl (configuration not stated)		inactive
Cc1nc(N(C)C)nc(OC(=O)N(C)C)c1C		inactive
COc1ccc(-c2ccccc2)cc1NNC(=O)OC(C)C		inactive

Read-out: Thrombomodulin, THBD (gene 7056)
Experiment: BSK_3C_Thrombomodulin: BioMAP Diversity Plus: 3C Assay for Thrombomodulin Biomarker Activity (AID 2283029)
Details: primary human endothelial cells (HUVEC); actives raise or lower the signal
Method in brief: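 Human umbilical vein endothelial cells were exposed to chemicals for 24 h; cell-surface thrombomodulin quantified by ELISA, with bidirectional fitting against DMSO baseline.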

SMILES	outcome
CC(C)Nc1nc(Cl)nc(NC(C)C)n1	inactive
CNC(=O)N(C)c1nnc(C(C)(C)C)s1	inactive
COCC(=O)N(c1c(C)cccc1C)C(C)C(=O)OC (configuration not stated)	inactive
CSC(=O)c1c(C(F)F)nc(C(F)(F)F)c(C(=O)SC)c1CC(C)C	inactive
COC(=O)NS(=O)(=O)c1ccc(N)cc1	inactive
CC(C)(C)C(=O)C(Oc1ccc(Cl)cc1)n1cncn1 (configuration not stated)	inactive
CC1(C)CON(Cc2ccccc2Cl)C1=O	inactive
Cc1cc(C)nc(Nc2ccccc2)n1	inactive
COc1cc(Cl)c(OC)cc1Cl	inactive
CC(C)NC(=O)N1CC(=O)N(c2cc(Cl)cc(Cl)c2)C1=O	inactive
Clc1nc(Cl)nc(Nc2ccccc2Cl)n1	inactive
COC(=O)N(C(=O)N1CO[C@@]2(C(=O)OC)Cc3cc(Cl)ccc3C2=N1)c1ccc(OC(F)(F)F)cc1	inactive
Nc1c(Cl)c(F)nc(OCC(=O)O)c1Cl	inactive
COc1ccc(-c2ccccc2)cc1NNC(=O)OC(C)C	inactive
